Several values for one entry are separate records, joined by “and”; a condition that tells them apart may be missing. Identical values can stand only once. About 83,000 compounds went through this panel and 20% of them were active in at least one assay; those are over-represented in the sample as a whole.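 Cell lines were cultured in 96-well plates, exposed to a single compound concentration, and assessed for percent growth 48 hours later.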 Activity calls are given as the source filed them. How the source made its calls: active means growth percent below 10; inactive means the rest.

What all share (assay): NCI-60 one-dose screen, 48 h (100 = growth as untreated, 0 = no growth, -100 = all killed)
One assay concerns EKVX NSCLC. The following applies: 10 µM.
The next assay deals with SN12C renal. The following applies: 10 µM.
For the next assay, the system named is UO-31 renal. The conditions noted are these: 10 µM.
In another assay the test system is ACHN renal. The conditions noted are these: 10 µM.
In another assay the test system is CAKI-1 renal. The following applies: 10 µM.
In another assay the test system is A498 renal. The following applies: 10 µM.
Another assay concerns CCRF-CEM leukemia. The following applies: 10 µM.
The test system of another assay is MOLT-4 leukemia. The following applies: 10 µM.
The next assay concerns SR leukemia. The conditions noted are these: 10 µM unless noted.
Another assay has as its system RPMI-8226 leukemia. The following applies: 10 µM.
The test system of another assay is OVCAR-8 ovarian. The following applies: 10 µM.
In another assay the test system is OVCAR-5 ovarian. The following applies: 10 µM.
The next assay deals with OVCAR-4 ovarian. The following applies: 10 µM.
A further assay relates to SK-OV-3 ovarian. The following applies: 10 µM.
Another assay deals with IGROV1 ovarian. The conditions noted are these: 10 µM.
The next assay deals with HS 578T breast. The conditions noted are these: 10 µM.
Another assay deals with NCI/ADR-RES ovarian. The following applies: 10 µM.
A further assay relates to SK-MEL-2 melanoma. The conditions noted are these: 10 µM.
In a further assay the test system is TK-10 renal. The following applies: 10 µM.
For a further assay, the system named is OVCAR-3 ovarian. The following applies: 10 µM.

As for `CC(C)(C)CC(C)(C)c1ccc(OCCO)cc1`, the growth in the assay with EKVX NSCLC is 122% (inactive); in the assay on SN12C renal, 103% (inactive); in the assay on UO-31 renal it was 88.2% (inactive); in the assay with ACHN renal, 117% (inactive); in the assay with CAKI-1 renal, 115% (inactive); in the assay with A498 renal it was 115% (inactive). Further, the growth with CCRF-CEM leukemia was 106% (inactive); in the assay on MOLT-4 leukemia it was 85.4% (inactive); in the assay with SR leukemia, 85.5% (inactive); with RPMI-8226 leukemia, 124% (inactive); in the assay with OVCAR-8 ovarian, 108% (inactive); with OVCAR-5 ovarian, 111% (inactive). For the same molecule, the growth in the assay on OVCAR-4 ovarian is 124% (inactive); with SK-OV-3 ovarian it was 116% (inactive); in the assay on IGROV1 ovarian it was 108% (inactive); in the assay with HS 578T breast it was 94.6% (inactive); in the assay on NCI/ADR-RES ovarian, 105% (inactive).

As to `CCC(C)(C)c1cc(O)c(C(C)(C)CC)cc1O`, the growth is 24.4% (inactive) in the assay on SK-MEL-2 melanoma; 43.4% (inactive) with EKVX NSCLC; 36.5% (inactive) with SN12C renal; 63.2% (inactive) with TK-10 renal; 43.4% (inactive) in the assay on ACHN renal; 41.4% (inactive) in the assay on CAKI-1 renal. Further, the growth was 50.1% (inactive) with A498 renal; 24.7% (inactive) in the assay on MOLT-4 leukemia; 45.1% (inactive) in the assay on SR leukemia; 22.3% (inactive) with RPMI-8226 leukemia; 65.9% (inactive) in the assay with OVCAR-8 ovarian; 49.2% (inactive) with OVCAR-5 ovarian. For the same molecule, the growth is 28% (inactive) in the assay with OVCAR-4 ovarian; 57.2% (inactive) in the assay with SK-OV-3 ovarian; 64.8% (inactive) with IGROV1 ovarian; 31.9% (inactive) with HS 578T breast; 39.2% (inactive) with NCI/ADR-RES ovarian.

As to `Cc1nc(N=C(N)N)nc2ccc3ccccc3c12`, the growth is -19% (active) with SK-MEL-2 melanoma; -22.6% (active) in the assay with SN12C renal; 5.39% (active) with UO-31 renal; 3.86% (active) in the assay with TK-10 renal; 15.1% (inactive) with ACHN renal; 75.2% (inactive) in the assay on CAKI-1 renal. Besides, the growth is 32.9% (inactive) with A498 renal; -25.9% (active) in the assay with CCRF-CEM leukemia; -28.2% (active) in the assay on MOLT-4 leukemia; 34.9% (inactive) with RPMI-8226 leukemia; -6.19% (active) in the assay on OVCAR-8 ovarian; 26.8% (inactive) in the assay on OVCAR-5 ovarian. The growth in the assay on OVCAR-4 ovarian was -3.65% (active); with SK-OV-3 ovarian it was -5.35% (active); with IGROV1 ovarian, 7.89% (active); with OVCAR-3 ovarian, -32.7% (active); with HS 578T breast it was 3.6% (active); in the assay on NCI/ADR-RES ovarian, 67.6% (inactive).

On to `Oc1ccc(N=Nc2ccccn2)c(O)c1`, for which the growth was 27.8% (inactive) in the assay with SK-MEL-2 melanoma; 24.1% (inactive) in the assay with EKVX NSCLC; 20.5% (inactive) with SN12C renal; 5.48% (active) with UO-31 renal; 13.8% (inactive) in the assay with ACHN renal; 59.2% (inactive) with A498 renal. The growth in the assay on CCRF-CEM leukemia was 3.95% (active); in the assay on MOLT-4 leukemia, 4.34% (active); with SR leukemia, 10.6% (inactive); in the assay with RPMI-8226 leukemia, 21.2% (inactive); with OVCAR-8 ovarian it was 18.5% (inactive); in the assay on OVCAR-5 ovarian it was 53.8% (inactive). Also, the growth in the assay with OVCAR-4 ovarian is 29.8% (inactive); in the assay with SK-OV-3 ovarian, 25.5% (inactive); in the assay on IGROV1 ovarian, 19.9% (inactive); in the assay with HS 578T breast, 65.1% (inactive); in the assay with NCI/ADR-RES ovarian, 14.7% (inactive).

With `NNc1c2ccccc2nc2ccccc12`, the growth in the assay on EKVX NSCLC is 58.3% (inactive); in the assay with SN12C renal, 52.2% (inactive); in the assay on UO-31 renal, 61.4% (inactive); in the assay on TK-10 renal it was 45.4% (inactive); in the assay with ACHN renal, 46.7% (inactive); with A498 renal, 49.3% (inactive). Also, the growth in the assay with CCRF-CEM leukemia was 37.7% (inactive); in the assay on MOLT-4 leukemia it was 29% (inactive); with SR leukemia, 21.1% (inactive); in the assay on RPMI-8226 leukemia, 34.7% (inactive); in the assay with OVCAR-8 ovarian, 57.2% (inactive); with OVCAR-5 ovarian, 102% (inactive). Besides, the growth in the assay with OVCAR-4 ovarian is 34.4% (inactive); in the assay with SK-OV-3 ovarian it was 63.5% (inactive); in the assay with IGROV1 ovarian, 55% (inactive); in the assay on NCI/ADR-RES ovarian, 57.3% (inactive).

With `COc1c(O)cc2oc3cc(O)c(CC=C(C)C)c(O)c3c(=O)c2c1CC=C(C)C`, the growth was 89.8% (inactive) in the assay with SK-MEL-2 melanoma; 54% (inactive) in the assay on EKVX NSCLC; 51.5% (inactive) in the assay on SN12C renal; 49.3% (inactive) in the assay on UO-31 renal; 58.8% (inactive) in the assay on ACHN renal; 56.2% (inactive) in the assay with CAKI-1 renal. The growth in the assay on A498 renal is 97.2% (inactive); in the assay on CCRF-CEM leukemia, 47.8% (inactive); with MOLT-4 leukemia, 42.3% (inactive); with SR leukemia, 7.13% (active); with RPMI-8226 leukemia it was 49.9% (inactive); in the assay with OVCAR-8 ovarian it was 54.7% (inactive). The growth was 82.2% (inactive) in the assay on OVCAR-4 ovarian; 89% (inactive) with SK-OV-3 ovarian; 75% (inactive) with IGROV1 ovarian; 46.1% (inactive) in the assay with OVCAR-3 ovarian; 73.3% (inactive) in the assay on HS 578T breast; 38.6% (inactive) with NCI/ADR-RES ovarian.

Consider `Nc1c2ccccc2nc2ccccc12`, for which the growth is -33.8% (active) and 33.6% (inactive) and 51.8% (inactive) with SK-MEL-2 melanoma; -24.1% (active) and 43.9% (inactive) and 57.3% (inactive) with EKVX NSCLC; 12% (inactive) and 33.2% (inactive) and 33.5% (inactive) in the assay on SN12C renal; 12.8% (inactive) and 11.1% (inactive) and 14.2% (inactive) with UO-31 renal; 16.9% (inactive) and 25.5% (inactive) in the assay with ACHN renal; -37.7% (active) and 19.8% (inactive) and 21.5% (inactive) in the assay with CAKI-1 renal. The growth with A498 renal was -0.261% (active) and 37.5% (inactive) and 18.3% (inactive); in the assay with CCRF-CEM leukemia it was 35.3% (inactive) and 20.5% (inactive) and 50.7% (inactive); in the assay on MOLT-4 leukemia, 8.47% (active) and 10.2% (inactive) and 12.6% (inactive); in the assay with SR leukemia it was 0.28% (active) and 18.5% (inactive) and 24.2% (inactive); in the assay on RPMI-8226 leukemia, 43.6% (inactive) and -28.8% (active) and 43.7% (inactive); in the assay on OVCAR-8 ovarian, -30.4% (active) and 38.1% (inactive) and 29.2% (inactive). Moreover, the growth was 78.4% (inactive) and 55.4% (inactive) in the assay with OVCAR-5 ovarian; 4.83% (active) and 33.8% (inactive) and 56.2% (inactive) in the assay on OVCAR-4 ovarian; 18.9% (inactive) and 40% (inactive) and 34.1% (inactive) in the assay with SK-OV-3 ovarian; 13.6% (inactive) and -40.3% (active) and 32.2% (inactive) in the assay on IGROV1 ovarian; 44.9% (inactive) and 27.5% (inactive) and 82.2% (inactive) in the assay with HS 578T breast; 7.27% (active) and 43.1% (inactive) and 37% (inactive) in the assay with NCI/ADR-RES ovarian.
